Reference: PubChem BioAssay (NCI)
This is part of a sample that, as a whole, favours compounds with a hit. Of some 79,000 tested, about 15% had one in any assay. A number with no mark means an inactive call. Calls of active or inactive are those of the source. Rule as the data show it: active = growth inhibition above about 70%; inactive = the rest.

Legend:
[1] = NCI Yeast Anticancer Drug Screen. Data for the rad50 strain (AID 155);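 also: 0% = growth of vehicle-only cultures of the same strain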; details: S. cerevisiae rad50 strain growth inhibition, stronger effect = higher value
Procedure, shortened: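 Vehicle-treated cultures provide the reference for the growth inhibition reported for compound-exposed, repair-deficient yeast.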

[2] = NCI Yeast Anticancer Drug Screen. Data for the mec2-1 strain (AID 157); details: S. cerevisiae mec2-1 strain, stronger effect = higher value
Procedure, shortened: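 Vehicle-treated cultures served as reference for growth inhibition of compound-exposed mec2-1 yeast.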

[3] = NCI Yeast Anticancer Drug Screen. Data for the sgs1 mgt1 strain (AID 161);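 also: 0% = growth of cultures given vehicle only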; details: S. cerevisiae sgs1 mgt1 strain, stronger effect = higher value
Procedure, shortened: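 Inhibition of yeast growth, normalised to vehicle-treated controls, is reported for a strain bearing genetic alterations in DNA damage repair.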

[4] = NCI Yeast Anticancer Drug Screen. Data for the cln2 rad14 strain (AID 165);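 also: 0% = growth equal to vehicle treated cultures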; details: S. cerevisiae cln2 rad14 strain, stronger effect = higher value
Procedure, shortened: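 Each compound was tested on cln2 rad14 yeast. Inhibition of growth was calculated against vehicle-exposed controls.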

[5] = NCI Yeast Anticancer Drug Screen. Data for the bub3 strain (AID 167); details: S. cerevisiae bub3 mutant strain, stronger effect = higher value
Procedure, shortened: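 Mutant yeast screening strain plus compound; vehicle-treated cultures serve as the 0% inhibition reference.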

[6] = NCI Yeast Anticancer Drug Screen. Data for the mlh1 rad18 strain (AID 175); details: S. cerevisiae mlh1 rad18 strain growth inhibition, stronger effect = higher value
Procedure, shortened: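 Vehicle-treated cultures served as the reference for growth inhibition in a yeast strain carrying DNA damage repair alterations exposed to each compound.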

[7] = at 5.0 µM (retest, dose inferred, filed as 0.5)
[8] = at 50.0 µM (retest, dose inferred, filed as 5.0)

Compound | growth inhibition [1, 7] | growth inhibition [1, 8] | growth inhibition ([1]; at 50.0 µM) | growth inhibition [2, 7] | growth inhibition [2, 8] | growth inhibition ([2]; at 50.0 µM) | growth inhibition [3, 7] | growth inhibition [3, 8] | growth inhibition ([3]; at 50.0 µM) | growth inhibition [4, 7] | growth inhibition [4, 8] | growth inhibition ([4]; at 50.0 µM) | growth inhibition [5, 7] | growth inhibition [5, 8] | growth inhibition ([5]; at 50.0 µM) | growth inhibition [6, 7] | growth inhibition [6, 8] | growth inhibition ([6]; at 50.0 µM)
CCCCCCC(O)C(CO)CCCCC (configuration not stated) | 0% | 97% (active) | 98% (active) | -2% | 96% (active) | 98% (active) | 1% | 62% | 45.5% | 5% | 97% (active) | 98.8% (active) | 0% | 97% (active) | 98.2% (active) | -2% | 92% (active) | 98.5% (active)
NC(=O)NN=C1CSSC1 | 7% | 48% | 96.2% (active) | 4% | 23% | 76.5% (active) | 3% | 34% | 58% | -9% | -6% | -3.8% | 1% | 2% | 77.8% (active) | -1% | 72% (active) | 94.2% (active)
[Cl][Pt+2]([Cl])([Cl])[Cl].[NH-]CC1(C[NH-])CCCC1 | 86% (active) | 99% (active) | 90.2% (active) | 68% | 99% (active) | 90.8% (active) | 62% | 86% (active) | 90.3% (active) | 57% | 81% (active) | 86% (active) | 61% | 88% (active) | 93% (active) | 56% | 98% (active) | 83.5% (active)
CCCCCCCCCCCCCC(=O)OCC(O)CO (configuration not stated) | 2% | 2% | -2.25% | 2% | 28% | 6.1% | 4% | 11% | -0.5% | 7% | 10% | 75.3% (active) | 1% | 22% | 8.05% | 3% | 12% | 8.55%
COc1ccc(C2Oc3c(cccc3OC)C=C2[N+](=O)[O-])cc1 (configuration not stated) | 20% | 96% (active) | 40.5% | 23% | 98% (active) | 40.1% | 40% | 96% (active) | 37.7% | 12% | 92% (active) | -4.5% | 45% | 96% (active) | 45.2% | 33% | 98% (active) | 44%
COc1ccc(C(C#N)=C2C=CC(=NOC(=O)Nc3ccccc3)C=C2)cc1 | 41% | 82% (active) | 88.4% (active) | 28% | 92% (active) | 93.1% (active) | 68% | 96% (active) | 94.8% (active) | 4% | 91% (active) | -1.4% | 12% | 37% | 69.1% | 33% | 91% (active) | 96.3% (active)
ON=C1c2ccccc2-c2ccccc21 | 8% | 58% | 54.2% | 2% | 21% | -3.05% | 2% | 30% | 41.5% | -12% | -6% | -68.6% | -4% | 9% | 30.9% | 9% | 58% | 71.7% (active)
O=C(CCN1CCCC1)c1ccc(Oc2ccc(F)cc2)cc1 | 28% | 50% | 69.8% | 20% | 48% | 11.7% | 31% | 60% | 47.2% | 34% | 68% | 54.7% | 31% | 72% (active) | 49.4% | 30% | 56% | 63.4%
CCOc1ncc(Cl)c(OCC)n1 | 3% | -5% | -25.4% | -4% | -2% | 35.9% | -1% | -6% | -28.2% | -7% | 2% | -21.3% | 1% | -3% | -12.7% | 2% | -5% | -18.1%
